Most compounds without a hit are left out; they make up all but 7.2% or so of the library.
Mot1-301 SUMO – yeast Mot1-301 growth rescue at high temperature, primary screen, SUMOylation pathway inhibitor project, S. cerevisiae, ATP luminescence, 38.5C; AID 2716, 2010; growth rescue, % at 18.8 µM; S. cerevisiae Mot1-301 growth rescue; percent above DMSO median, 100 means doubled; 320,000 compounds, 1% hits;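 active = every valid replicate shows activation above 250% relative to neutral control wells; inactive = the rest, any valid replicate at or below 250%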;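 note: OY570 slx delta 5 strain wells were the positive control but not used for scaling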
AHR activator – AHR activators, primary screen, cell-based, luminescence, luciferase reporter, human | activation, % at 5 µM | AHR-responsive luciferase reporter cells | AID 2796, 2010 | 320,000 compounds, 2.5% hits; in the data active = activation above about 47%;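 note: 0% = vehicle wells and 100% = reference agonist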
VLA-4 inh – inhibition in human VLA-4 binding assay, primary screen, VLA-4 allosteric modulator project, MLPCN library, flow cytometry, VLA-4 expressing cells | Integrin alpha-4 (Homo sapiens), P13612 | ligand binding flow cytometry | inhibition, % (about 7 µM as worked out from the volumes in the protocol) | 330,000 compounds, 0.2% hits; in the data active = inhibition above about 50%
Efflux pump inh – inhibitors of Candida efflux pumps in yeast, primary screen, S. cerevisiae, Nile Red, multiplex. AID 485275, 2010. 330,000 compounds, 0.44% hits. S. cerevisiae Candida pump triplex. inhibition, % at 10 µM;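 active = plate passing quality check with inhibition over a set limit, or well fluorescence over plate mean plus 4 SD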;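 note: Nile Red retained in pooled yeast measured as flow cytometry median fluorescence; 0% = buffer negative control and 100% = Enniatin B positive control; higher means more Nile Red kept so more efflux inhibition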
ALR inh – inhibitors of human ALR sulfhydryl oxidase, primary screen, biochemical, H2O2 detection, HRP-luminol luminescence, single point; FAD-linked sulfhydryl oxidase ALR (Homo sapiens), P55789; purified ALR, DTT oxidation; inhibition, % (no concentration beside the values); 290,000 compounds, 3.8% hits; AID 485317, 2010;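 active = mean replicate inhibition above about 79%, with every replicate also reaching it, limit read from the data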
Bfl-1 A1 inh – caspase 3/7 activation in MEF A1-2A-BIM cells, primary screen, A1 inhibitor project, cell-based, luminescence, HTS; Caspase-Glo 3/7 luminescence, 3 h; percent of clofoctol response, vehicle zero; caspase activation, % (test concentration not listed); 330,000 compounds, 0.066% hits; AID 2462, 2010;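 active = over half of replicate activation scores above 10%, or exactly half above 10 with the replicate mean above 10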
VLA-4 allo CP – retest of VLA-4 allosteric modulators, confirmation, cell-based, cherry-picked plates, U937, HUTS-21 LIBS antibody; shares compounds with VLA-4 inh; U937 cells, HUTS-21 LIBS mAb binding, flow cytometry; LDV ligand present at threefold Kd; AID 2813, 2010; inhibition, % at 6.7 µM; 1,300 compounds, 2% hits; in the data active = inhibition above about 40%;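 note: 0% = ligand without compound and 100% = no ligand background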
Numbers without * were called inactive; nt = no result shown.

SMILES | Mot1-301 SUMO | AHR activator | VLA-4 inh | Efflux pump inh | ALR inh | Bfl-1 A1 inh | VLA-4 allo CP
O=C(c1ccc(Br)cc1)N1CCCc2ccccc21 | -3 | 1 | 17 | 0 | 0 | 0 | nt
COc1ccc(/C=C/C(=O)OCC(=O)NC2CC2)c(OC)c1 | -2 | 1 | -1 | 0 | -4 | -2 | nt
CC1CCc2sc(NC(=O)c3ccc(N4C(=O)CCC4=O)cc3)c(C(N)=O)c2C1 (stereo not given) | -3 | -2 | 11 | 0 | -2 | -1 | nt
COc1cccc2c(=O)c3c([nH]c12)OC(C)(C)C3 | 2 | 0 | 11 | 0 | 8 | 0 | nt
CC1(C)O[C@@H](CC(=O)O)[C@]23CO[C@H](C(=O)[C@]4(C)C2CC[C@@]2(C)[C@H](c5ccoc5)OC(=O)C5O[C@]524)[C@@H]13 (stereo not given in full) | -28 | -1 | 7 | 0 | 3 | -1 | nt
CSc1nc2nc(-c3ccccc3)cc(=O)n2[nH]1 | -15 | 4 | 93* | 0 | 2 | 1 | 5
O=C(Nc1ccc(Cl)c(Cl)c1)Nc1ccccc1O | 22 | 27 | -27 | 0 | 24 | -7 | -35
COc1ccc(N(CC(=O)Nc2cccc(OC)c2)S(=O)(=O)c2c(C)nn(C)c2C)cc1 | -18 | 2 | 0 | 0 | -3 | 0 | 6
COC(=O)CSc1nnc(CNC(=O)c2ccco2)n1-c1ccc(F)cc1 | 1 | 2 | -3 | 0 | -6 | 1 | nt
C[C@H]1C(=O)N(C)CCN1C(=O)c1cccc(OC2CCN(CC(C)(C)C)CC2)c1 | 2 | -2 | 2 | 0 | -4 | 0 | nt
Cc1cc(C)c2c(N)c(C(=O)c3ccccc3Cl)sc2n1 | -16 | 9 | 12 | 0 | -7 | 0 | nt
COc1cc(C(=O)NC(C)c2cccc3ccccc23)cc(OC)c1OC (stereo not given) | 13 | 9 | 7 | 0 | -13 | 0 | nt
COc1ccccc1NC(=O)N1CCN(S(C)(=O)=O)CC1 | -17 | 2 | -8 | 0 | 8 | -1 | nt
COc1ccccc1-n1cnnc1SCC(=O)Nc1cccc(S(N)(=O)=O)c1 | -3 | -5 | 0 | 0 | -6 | 1 | nt
COc1cc(C)nc(NS(=O)(=O)c2ccccc2Cl)n1 | 1 | 10 | 5 | 0 | -7 | 0 | -1
CC[C@@H]1C=C(C(=O)O)[C@H](c2ccc(C)cc2)N1S(=O)(=O)c1ccc(C)cc1 | -12 | 0 | 36 | 0 | nt | -1 | 0
COc1cccc(NC(=O)c2cc([N+](=O)[O-])ccc2NCc2cccnc2)c1 | -9 | 66* | 11 | 0 | -8 | 0 | nt
CCc1ccc([C@H]2C(C(=O)O)=C[C@@H](C(C)(C)C)N2S(=O)(=O)c2ccc(C)cc2)cc1 | nt | 0 | 26 | -1 | nt | nt | 1
N#CC1=C(S)N=C(N)C(c2nc(-c3ccccc3)cs2)C12CCCC2 (stereo not given) | 31 | 7 | 91* | 0 | 3 | 1 | -2
Cc1cc(C)nc(NS(=O)(=O)c2ccc(NC(=O)c3cc(=O)c4ccccc4o3)cc2)n1 | 1 | 1 | -25 | 0 | 2 | -1 | nt
CCOc1cc2[nH]c(=S)n(C3CCN(Cc4ccccc4)CC3)c(=O)c2cc1OCC | -8 | 3 | 0 | 0 | -2 | 0 | nt
CCC1CCCCN1CC(=O)c1c(C)[nH]c2cc(C)ccc12 (stereo not given) | 92 | nt | 5 | 0 | -5 | 1 | nt
CCc1nnc(NC(=O)OCc2ccccc2)s1 | 68 | 7 | 57* | 0 | -4 | 0 | -1
COc1ccc(C(=O)NC(C)c2nnc(SCC(=O)Nc3nc4ccccc4s3)n2C)cc1 (stereo not given) | 14 | 5 | -10 | 0 | -6 | 0 | 4
Oc1ccc(/C=N/Nc2ccccc2)cc1 | 13 | 9 | 9 | 0 | 59 | 1 | nt
SMILES | Mot1-301 SUMO | AHR activator | VLA-4 inh | Efflux pump inh | ALR inh | Bfl-1 A1 inh | VLA-4 allo CP
COC(=O)c1[nH]c2ccc(C)cc2c1NC(=O)NC1CCCCC1 | 3 | 12 | 12 | 0 | -6 | 0 | nt
CCCOc1ncnc2c1[nH]c1ccc(C)cc12 | 7 | 2 | 5 | 0 | 4 | -6 | 1
COc1ccc([N+](=O)[O-])cc1NC(=O)Cn1ccc(C(F)(F)F)n1 | 10 | 3 | -4 | 0 | nt | 0 | nt
Cc1nc(N[C@@H](Cc2c[nH]c3ccccc23)C(=O)O)c2oc3ccccc3c2n1 | 75 | 34 | 12 | 0 | -18 | -1 | nt
Nc1ncnc(Nc2ccccc2)n1 | 11 | -4 | 54* | 0 | -8 | 0 | -5
COC(=O)[C@]1(Cc2ccccc2)N[C@H](CN(C)S(=O)(=O)c2ccc(-c3ccccc3)cc2)[C@@H]2C(=O)N(Cc3ccccc3)C(=O)[C@@H]21 | -1 | 0 | -11 | 0 | nt | 0 | -2
CC(C)(C)C(=O)COC(=O)c1ccc(N)c([N+](=O)[O-])c1 | -3 | 1 | 5 | 0 | 9 | 0 | nt
CCOC(=O)c1c(C)[nH]c(C(=O)COC(=O)c2cnccn2)c1C | 0 | 3 | 10 | 0 | 1 | 0 | 0
Cc1nn(C(=O)c2cccc([N+](=O)[O-])c2)c(C)c1Cl | 0 | 0 | 8 | 0 | -11 | 0 | nt
CN(Cc1ccccc1)C(=O)CN(C)S(=O)(=O)c1ccc(F)cc1 | 10 | 0 | 10 | 0 | -5 | 1 | 0
COc1ccc(-n2ncc(C(C)NS(=O)(=O)c3cc(F)ccc3C)c2C)cc1 (stereo not given) | -3 | nt | 5 | 0 | -11 | -1 | nt
CNc1nc(N(C)C)nc(N(C)C)n1 | -14 | 15 | 59* | 0 | 3 | 0 | -5
COc1ccc(OC)c(C(=O)COC(=O)CNC(=O)C2CCCCC2)c1 | 162 | 1 | 60* | 0 | nt | 0 | -8
COC(=O)c1cn(CC(=O)Nc2ccccc2C)c2ccccc12 | 66 | 1 | 21 | 0 | 1 | 0 | 4
Cc1cc(Cl)ccc1NC(=O)Cn1cncn1 | 4 | 7 | 53* | 0 | -18 | -1 | -1
CCNc1nc(NCC)nc(-n2nc(C)cc2C)n1 | 20 | 12 | 15 | 0 | -4 | 1 | 0
CC(=O)Nc1nnc(SCc2ccc(C(=O)Nc3ccccc3F)cc2)s1 | 125 | -3 | 26 | 0 | -6 | 1 | nt
COC(=O)CC1C(=O)NCCN1C(=S)Nc1ccccc1Cl (stereo not given) | 526 | 0 | 53* | 0 | -1 | 1 | 2
